Laboratory results from PubChem BioAssay (NCATS).
The source made the active and inactive calls. The call rests on the fitted dose curve.

biological target: Guanidinoacetate N-methyltransferase (Homo sapiens) (UniProt Q14353); test: Confirmatory Screen for Target Class Profiling of Small Molecule Inhibitors of Methyltransferases (AID 1745852); conditions: MTase-Glo luminescence, SAH detection, recombinant enzyme; activity change, negative = inhibition: at 57.3 µM (top of the series) unless noted; series mostly up to 57.3 µM
On the % scale 0 is the no-effect control and ±100 the full control effect; potency means the concentration at half of the fitted maximal effect.

Compared with `Cc1ccc(-c2ccc(N)nc2)c2cccnc12`, `O=C(Nc1ccc2c(N3CCCCC3)ncnc2c1)c1ccccc1C(F)(F)F` is lower in activity change, negative = inhibition: 1.37% for the first, -6.31% for the second.

First: COc1cccc(CN2C(=O)c3nc4ccccc4n3CC2(C)C(=O)NC2CCC(C)CC2)c1 (stereo not given)
Second: COC(=O)c1cc2n(n1)CC(C)(C(=O)NC1CCC(C)CC1)N(Cc1ccc(OC)cc1OC)C2=O (stereo not given)
The activity change, negative = inhibition of the first is higher: 0.902% for the first, -7.55% for the second.

Going from `CCCC1c2cccn2CCN1C(=O)Nc1ccc(Br)cc1` (stereo not given) to `O=C(Nc1ccc(F)c(Cl)c1)N1CCn2cccc2C1Cc1ccccc1` (stereo not given), the activity change, negative = inhibition rises from -4.2% to 1.87%.

`Cc1nc2c3ccccc3n3c(CCCC(=O)NCCCN(C)Cc4ccccc4)nnc3n2n1` and `Cc1ccc2c(c1)c(-n1cccc1)c1n2CC(C)(C(=O)NCCC(C)C)N(Cc2cccnc2)C1=O` (stereo not given) are the same in activity change, negative = inhibition: 0% for the first, 0% for the second.

Going from `CCN1CCN(c2nc3c(S(=O)(=O)c4ccc(Br)cc4)nnn3c3ccccc23)CC1` to `Cn1cc(CN2CCCC(COc3ccccc3C(=O)N3CCCCC3)C2)c2ccccc21` (stereo not given), the activity change, negative = inhibition rises from 2.08% to 7.22%.

First: Cc1cc2c(cc3n2CC(C)(C(=O)NC2CCCCCCC2)N(Cc2ccco2)C3=O)o1 (stereo not given)
Second: COc1ccc(CCN2C(=O)c3cc4oc(C)cc4n3CC2(C)C(=O)NC2CCCCC2)cc1OC (stereo not given)
The activity change, negative = inhibition of the first is higher: 0% for the first, -4.8% for the second.

Going from `CCOC(=O)c1ccc(NC(=O)Cn2c(=O)oc3cc(S(=O)(=O)N4CCCC4)ccc32)cc1` to `CCC1CCCCN1CCCNC(=O)Cn1ccc2cc(S(=O)(=O)N3CCCCC3)ccc21` (stereo not given), the activity change, negative = inhibition rises from -4.51% to 0%.

First: Cn1c(COc2cccc(CN3CCCC3)c2Cl)nnc1C1CC(N)C1 (stereo not given)
Second: CCCCNC(=O)c1cccc(-c2cc(N3CCN(C)CC3)nc(N)n2)c1
The activity change, negative = inhibition of the first is higher: -2.28% for the first, -5.28% for the second.

First: CCc1ccc(N2C(=O)c3cc4sccc4n3CC2(C)C(=O)NC2CCCCCC2)cc1 (stereo not given)
Second: CC1CCCCC1NC(=O)C1(C)Cn2c(cc3sccc32)C(=O)N1Cc1ccc(Cl)cc1 (stereo not given)
The activity change, negative = inhibition of the first is higher: 0.902% for the first, -6.06% for the second.

First: O=C(Nc1ccc2c(N3CCOCC3)ncnc2c1)c1cccc(Cl)c1
Second: c1ccc(CN2CCc3c(sc4ncnc(N5CCOCC5)c34)C2)cc1
The activity change, negative = inhibition of the first is higher: -4.21% for the first, -10.8% for the second.

First: FC(F)(F)c1cccc(-c2nccn3c(C4CN(Cc5ccc6cn[nH]c6c5)C4)ncc23)c1
Second: COc1cccc([S+](=O)([O-])N2CCC3(C2)N=C(c2cccnc2)C(=O)N3)c1 (stereo not given)
The activity change, negative = inhibition of the first is higher: 4.1% for the first, -6.21% for the second.

Compared with `Cc1nc2cccnc2n1CC1CCCN(S(=O)(=O)c2ccc3c(c2)OCCO3)C1` (stereo not given), `CCCN1CCn2c3c(c4cc(OC)ccc42)CCN=C31` is lower in activity change, negative = inhibition: -0.116% for the first, -1.32% for the second.

Compared with `CCOCCCN1C(=O)c2cc3c(OC)ccc(OC)c3n2CC1(C)C(=O)NC1CCCCC1` (stereo not given), `COc1cc2c(cc1O)NC(=O)CC2c1cn[nH]c1-c1cc(C)ccc1C` (stereo not given) is higher in activity change, negative = inhibition: -4.76% for the first, 2.11% for the second.

With `CCOC(=O)c1cc2n(n1)CC(C)(C(=O)NCCC(C)C)N(c1ccccc1C)C2=O` (stereo not given) the “outcome” value was “inactive”.

For `COc1ccc(CCNC(=O)c2ccc3c(=O)[nH]c4c(C(=O)NCC5CCCO5)sc(=S)n4c3c2)cc1OC` (stereo not given), the Potency was 27.1 µM (active).
`COc1ccc(-c2nnn3c2nc(N2CCOCC2)c2ccccc23)cc1` was tested, and the Potency was 19.2 µM (active).
With `COCc1nc2nc(-c3ccccc3)c(-c3ccc(O)c(F)c3)cc2n1C` the Potency was 39.3 µM (active).
In the case of `COc1ccc(CCNC(=O)c2ccc3c(=O)[nH]c4c(C(=O)NC5CCCC5)sc(=S)n4c3c2)cc1OC`, the Potency is reported as 24.1 µM (active).
In the case of `O=C(NCc1ccc2c(c1)OCO2)c1sc(=S)n2c1[nH]c(=O)c1cc(Cl)ccc12`, the Potency is reported as 30.4 µM (active).
In the case of `O=C(NCCc1ccc(Cl)cc1)c1ccc2c(=O)[nH]c3c(C(=O)NCC4CCCO4)sc(=S)n3c2c1` (stereo not given), the Potency is reported as 27.1 µM (active).

Compared with `Cc1ccccc1-c1[nH]nc2ncc(-c3c(C)noc3C)nc12`, `CC1(C)[C@H](Cc2cc(-c3ccccc3)on2)C[C@@H]1NCC1CC1` is higher in activity change, negative = inhibition: -10.5% [at 85.7 µM] for the first, -0.152% [at 85.7 µM] for the second.

Compared with `N#Cc1cnc(N2CC3CCC(C2)N3CC(F)(F)F)s1`, `FC(F)(F)c1ccnc(N2CC[C@H](c3nnc(-c4ccncc4)o3)C2)n1` is higher in activity change, negative = inhibition: -4.72% [at 85.7 µM] for the first, 0.304% [at 85.7 µM] for the second.

Going from `O=C(Nc1ccccc1)c1cnc2c(c1)N(C(=O)Cc1ccc(O)cc1)CCC2` to `Cn1cnc(CN2CCNc3cc(Nc4ccccc4)ncc3C2)c1`, the activity change, negative = inhibition rises from -4.86% [at 85.7 µM] to 2.31% [at 85.7 µM].

`COc1ccc2nc([C@H]3CCN(C4CCCCC4)C3)[nH]c2c1` showed an activity change, negative = inhibition of 4.16% [at 85.7 µM].
